Test results reported in PubChem BioAssay (NCI).
The panel holds about 79,000 compounds, 15% with a hit somewhere; the sample as a whole holds those more often. A number with no mark means an inactive call. Calls of active or inactive are those of the source. No stated cut-off is given here; in the data, active means growth inhibition above about 70%; inactive means the rest.

Columns and labels:
[1] = NCI Yeast Anticancer Drug Screen. Data for the rad50 strain (AID 155);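 further: 0% = growth of vehicle-only cultures of the same strain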; settings: S. cerevisiae rad50 strain growth inhibition, hits give high values
How it was run: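 Relative growth inhibition (compound vs vehicle) was measured in yeast with a defined repair-gene alteration.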

[2] = NCI Yeast Anticancer Drug Screen. Data for the mec2-1 strain (AID 157); settings: S. cerevisiae mec2-1 strain, hits give high values
How it was run: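 Mutant yeast (mec2-1) grown with compound; growth inhibition relative to vehicle control reported.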

[3] = NCI Yeast Anticancer Drug Screen. Data for the sgs1 mgt1 strain (AID 161);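 further: 0% = growth of cultures given vehicle only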; settings: S. cerevisiae sgs1 mgt1 strain, hits give high values
How it was run: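 Growth of a repair-deficient yeast mutant was monitored after compound treatment and expressed as inhibition relative to vehicle-treated cultures.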

[4] = NCI Yeast Anticancer Drug Screen. Data for the cln2 rad14 strain (AID 165);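 further: 0% = growth equal to vehicle treated cultures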; settings: S. cerevisiae cln2 rad14 strain, hits give high values
How it was run: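 Readout is yeast growth inhibition versus vehicle-treated controls, using a strain with cln2 and rad14 alterations exposed to compound.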

[5] = NCI Yeast Anticancer Drug Screen. Data for the bub3 strain (AID 167); settings: S. cerevisiae bub3 mutant strain, hits give high values
How it was run: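 Screening used yeast with an engineered genetic alteration affecting cell cycle control. Compound-exposed cultures were compared with vehicle cultures, and reduced growth was taken as inhibition.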

[6] = NCI Yeast Anticancer Drug Screen. Data for the mlh1 rad18 strain (AID 175); settings: S. cerevisiae mlh1 rad18 strain growth inhibition, hits give high values
How it was run: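 Genetically defined yeast (DNA repair-deficient) exposed to compounds; growth inhibition determined relative to vehicle.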

[7] = at 5.0 µM (retest, dose inferred, filed as 0.5)
[8] = at 50.0 µM (retest, dose inferred, filed as 5.0)

Row | SMILES | growth inhibition [1, 7] | growth inhibition [1, 8] | growth inhibition ([1]; at 50.0 µM) | growth inhibition [2, 7] | growth inhibition [2, 8] | growth inhibition ([2]; at 50.0 µM) | growth inhibition [3, 7] | growth inhibition [3, 8] | growth inhibition ([3]; at 50.0 µM) | growth inhibition [4, 7] | growth inhibition [4, 8] | growth inhibition ([4]; at 50.0 µM) | growth inhibition [5, 7] | growth inhibition [5, 8] | growth inhibition ([5]; at 50.0 µM) | growth inhibition [6, 7] | growth inhibition [6, 8] | growth inhibition ([6]; at 50.0 µM)
1 | O=C1CC(c2ccccc2)C(=O)N2C(=O)CC(c3ccccc3)C(=O)N12 (centres undefined) | 1% | 28% | 42.2% | 2% | 3% | 7.6% | -5% | 8% | 1.35% | -5% | -9% | -27.1% | 0% | 28% | 71.5% (active) | 2% | -7% | 45.8%
2 | OC(CCl)COc1c(Cl)c(Cl)c(Cl)c(Cl)c1Cl (centres undefined) | -3% | 7% | -1% | -1% | 10% | 4.55% | -4% | 3% | 93% (active) | 2% | 9% | -32.7% | 0% | 16% | 11.4% | -3% | 5% | 13.6%
3 | COC(=O)C12CCC(=O)C(C)=C1CCC(OC)(OC)C2 (centres undefined) | -5% | 4% | 95.2% (active) | -10% | 6% | 16.9% | 7% | 17% | 66.5% | -2% | -7% | -1% | -2% | -3% | 61.8% | 10% | 11% | 82.3% (active)
4 | Cc1cc(Cl)ccc1OCC(=O)Oc1c(Cl)c(Cl)c(Cl)c(Cl)c1Cl | 7% | 36% | 65.8% | 8% | 13% | 73% (active) | 0% | 42% | 67.6% | -12% | 33% | 42.8% | -6% | 19% | 68.9% | – | – | –
5 | S=C(N/N=C1\C=Cc2ccccc2C1)N/N=C1\C=Cc2ccccc2C1 | 0% | 17% | 55.5% | -4% | 59% | 41.4% | -7% | 45% | 41.7% | 2% | 4% | 36.1% | -3% | 36% | 62.4% | – | – | –
6 | Cc1ccc(-c2c3c(cc4cc(C)ccc24)C(=O)OC3=O)cc1 | 12% | 26% | 14.8% | -2% | 12% | 6.85% | -1% | 27% | 17.9% | 4% | 6% | 15.2% | 1% | 4% | 15.8% | – | – | –
7 | CNc1ccc2c(c1)c1ccccc1n2C | 11% | 26% | 71.3% (active) | 2% | -67% | 4.2% | 3% | 21% | 40.1% | -1% | -1% | 65.5% | -1% | 35% | 74.5% (active) | – | – | –
8 | CSc1ncccc1C(=O)[O][Sn]([c]1ccccc1)([c]1ccccc1)[c]1ccccc1 | 100% (active) | 99% (active) | 97.3% (active) | 100% (active) | 99% (active) | 97.9% (active) | 100% (active) | 99% (active) | 97.7% (active) | 99% (active) | 99% (active) | 86.7% (active) | 99% (active) | 99% (active) | 97.5% (active) | 99% (active) | 99% (active) | 96.8% (active)
9 | O=[N+]([O-])C1C(c2ccccc2)CC=CC1N1CCCC1 (centres undefined) | 2% | 97% (active) | 98.5% (active) | 15% | 95% (active) | 98% (active) | 17% | 97% (active) | 98% (active) | -2% | 85% (active) | 93.9% (active) | -3% | 95% (active) | 97.3% (active) | 7% | 98% (active) | 98.2% (active)
10 | CN(C)CCC(=O)/C=C/c1ccccc1 | -2% | 3% | 53% | -1% | 5% | 38% | -3% | 1% | 75.9% (active) | -2% | 1% | 38.1% | -3% | 11% | 61% | -3% | 4% | 63.1%
11 | O=c1[nH]c(=S)[nH]c(-c2ccccc2)c1Cc1c(O)ccc2ccccc12 | -15% | 74% (active) | 88.7% (active) | 32% | 40% | 89.6% (active) | -10% | 65% | 84.3% (active) | -17% | 41% | 75.2% (active) | -15% | 57% | 80.8% (active) | – | – | –
12 | ON=C1c2ccccc2-c2ccccc21 | 8% | 58% | 54.2% | 2% | 21% | -3.05% | 2% | 30% | 41.5% | -12% | -6% | -68.6% | -4% | 9% | 30.9% | 9% | 58% | 71.7% (active)
13 | COc1cc(OC)c(SSCCCCS(=O)O)c(OC)c1 | 0% | 14% | 10.6% | 1% | 44% | 21.5% | 11% | 55% | 41.5% | -13% | 25% | 44.7% | 7% | 63% | -26.2% | 1% | 36% | 40.8%
14 | CC(=O)Oc1cc2c(cc1OC(C)=O)OCC(c1ccccc1)C2 (centres undefined) | 2% | 45% | 69.3% | 5% | 48% | 56.3% | 4% | 60% | 76.5% (active) | 3% | 20% | 35.9% | 41% | 93% (active) | 94.8% (active) | -10% | 53% | 63.4%
15 | CN(C)c1ccc2c(c1)Cc1cc(NC(=O)/C=C/C(=O)O)ccc1-2 | -31% | -21% | -6.7% | -10% | -19% | -2.05% | -13% | 12% | -8.55% | -5% | 6% | -5.6% | 2% | -3% | -10.7% | -2% | 7% | -4.7%
16 | CC1CC(C)CC(NC2=NCCO2)C1 (centres undefined) | 13% | -5% | -4.1% | 6% | -5% | 22.2% | 12% | 13% | 21.6% | 11% | 7% | 27.6% | 27% | 15% | 7.8% | 8% | -12% | 21.1%
17 | OC(Cc1ccccc1)(c1ccccc1)C(O)(Cc1ccccc1)c1ccccc1 (centres undefined) | 30% | 79% (active) | 85.2% (active) | 20% | 54% | 78.5% (active) | 0% | 52% | 78.4% (active) | 13% | 53% | 85.7% (active) | 15% | 61% | 74.5% (active) | 26% | 76% (active) | 87.2% (active)
18 | OCCOCCO[P+]1(OCCOCCO)n2c3ccc2C(c2ccccc2)=C2C=CC(=N2)C(c2ccccc2)=c2ccc(n21)=C(c1ccccc1)C1=NC(=C3c2ccccc2)C=C1 | 99% (active) | 98% (active) | 91.3% (active) | 100% (active) | 99% (active) | 92.2% (active) | 99% (active) | 98% (active) | 92% (active) | 97% (active) | 99% (active) | 91.4% (active) | 100% (active) | 99% (active) | 89% (active) | 97% (active) | 98% (active) | 85.8% (active)
